UBC9 SUMO inh: blocks human SUMOylation mediated by UBC9. hit rate 0.36% among 290,000. HTRF SUMOylation assay, SAE1/SAE2 + UBC9, in vitro. P63279. AID 2006. inhibition, % at 35 µM; in the data active = inhibition above about 50%, passing the limit was not always enough
Target sequence (P63279 whole entry, looked up): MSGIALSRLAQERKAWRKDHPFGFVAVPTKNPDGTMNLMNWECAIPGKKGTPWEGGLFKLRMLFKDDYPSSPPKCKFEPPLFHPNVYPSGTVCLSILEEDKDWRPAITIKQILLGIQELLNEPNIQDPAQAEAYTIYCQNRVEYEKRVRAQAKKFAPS
sPLA2-III inh: Blocks human group III sPLA2 activity. QFRET BODIPY PC-A2 liposome hydrolysis, fluorescence. inhibition, % at 12.2 µM. hit rate 0.56% among 370,000. AID 743126;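 active = inhibition above mean plus 3 SD of compounds lying within the high and low control bounds, cut at about 19% in these data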;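 also: 0% = median of test compound wells and 100% = no enzyme DMSO wells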
UBC13 inh: inhibitors of human UBC13 polyubiquitin chain formation | P61088 | TR-FRET | inhibition, % at 20 µM | hit rate 0.47% among 330,000 | AID 485273; in the data active = inhibition above about 45%, passing the limit was not always enough
Target sequence (P61088 whole entry, looked up): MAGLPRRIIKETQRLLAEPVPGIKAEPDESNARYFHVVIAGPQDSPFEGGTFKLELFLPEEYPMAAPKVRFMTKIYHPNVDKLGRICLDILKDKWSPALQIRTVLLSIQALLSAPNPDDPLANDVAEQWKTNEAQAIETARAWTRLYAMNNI
NR3A LBD binder: NR3A (human) ligand-binding domain modulation; AID 1259313; Tm shift relative to glycine control, % at 25 µM; hit rate 2.5% among 340,000; NR3A LBD differential scanning fluorimetry, Tm shift; 0% = protein alone, 100% = glycine-bound protein;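 active = melting temperature shift of at least 10% of the positive control shift, at one fixed dose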
* = called active by the depositor; . = no result shown. Compounds with a hit are over-represented: about 3.3% of the library has one in this group of screens.

SMILES | UBC9 SUMO inh | sPLA2-III inh | UBC13 inh | NR3A LBD binder
C#CCOCCOCCOCCNc1nc(N2CCN(C(=O)[C@H](CCCCN)n3cc([C@@H](N)CC(C)C)nn3)CC2)nc(N2CCN(C(=O)[C@H](Cc3cc4ccccc4[nH]3)n3cc([C@@H](N)CC(C)C)nn3)CC2)n1 | . | -41 | . | .
COc1cccc(C2CC(c3c(-c4ccccc4)c4cc(Cl)ccc4[nH]c3=O)=NN2S(C)(=O)=O)c1OC (configuration not stated) | 1 | -20 | -4 | -3
COC(=O)C1=C(NC(=O)COc2ccc(Cl)cc2Cl)CCS1 | -5 | 2 | -6 | 15*
CC(/C=N/NC(=O)c1cccc(F)c1)=C\c1ccccc1 | 4 | 3 | -4 | 5
Cc1cccnc1Nc1nc(-c2ccc(F)cc2)cs1 | -19 | 2 | 4 | 1
Cc1ccc(SCCC(=O)Nc2ccccc2C(=O)NC(C)C)cc1 | 13 | -6 | -8 | 14*
O=C(COc1ccc(Cl)cc1)Nc1cc(NC(=O)COc2ccc(Cl)cc2)cc(C(=O)O)c1 | 10 | -39 | -7 | 12*
O=C(CCc1ccccc1)NNC(=O)COc1ccccc1 | 18 | 4 | -6 | 13*
Oc1nc(Nc2cccc(Cl)c2)sc1/C=C1\C=Nc2ccccc21 | -2 | -28 | 0 | 37*
COc1ccc(OCC(=O)NNC(=O)CCc2ccccc2)cc1 | 21 | -3 | 4 | -1
O=S(=O)(NCCc1ccccc1)c1ccc(F)cc1Br | . | -14 | . | 13*
Cc1cccc(C(=O)O/N=C(\N)c2ccc(Br)cc2)c1 | -11 | 3 | -3 | 9
CC(=O)N1CCc2cc(S(=O)(=O)NCCC(=O)N(C)C3CCCCC3)ccc21 | . | 7 | . | .
CC(C)C[C@H]1CN([C@@H](Cc2ccc(O)cc2)CN2CCC[C@@H]2CN2C(=S)NC[C@@H]2Cc2ccccc2)C(=S)N1CC1CCCCCC1 | . | -8 | . | .
CC1CCCN(S(=O)(=O)c2ccc(NC(=O)Cn3nnc(-c4ccccc4F)n3)cc2)C1 (configuration not stated) | -20 | -63 | -2 | 12*
Cn1c(=O)cc(OCCCC(=O)Nc2cc(-c3ccncc3)ccn2)c2ccccc21 | . | 3 | . | .
O=C(Nc1cccc(Cl)c1)Nc1ccc2nccnc2c1 | 15 | -17 | 3 | 35*
CN(C)c1ccc(C(CN)c2c[nH]c3ccccc23)cc1 (configuration not stated) | -8 | 6 | 24 | -1
COc1ccccc1CC(=O)NCCN1C(=O)C2C3C=CC(C3)C2C1=O (configuration not stated) | . | 12 | . | .
COc1ccc2[nH]c(=O)c(CN(CCc3ccccc3)C(C)=O)cc2c1 | 1 | -2 | 3 | 0
COc1ccc(-c2cc(=O)c3c(O)c(OC)c(OC)c(OC)c3o2)cc1 | . | -11 | . | 0
O=c1[nH]c(C(Cl)Cl)nc2sc3c(c12)CCN(Cc1ccccc1)C3 | 40 | -10 | . | 15*
CCCN(CC(=O)Nc1cccc(Br)c1)CC(=O)Nc1ccc(F)c(F)c1F | -3 | -21 | 1 | 22*
O=C(CSc1nnc(COc2ccccc2)n1Cc1ccco1)Nc1ccc2c(c1)OCO2 | . | -13 | . | .
O=C(Nc1ccc(-c2cn3ccccc3n2)cc1)c1ccco1 | 4 | 5 | -1 | 24*
SMILES | UBC9 SUMO inh | sPLA2-III inh | UBC13 inh | NR3A LBD binder
Cc1nc(-c2ccccn2)sc1C(=O)Nc1ccc(Cl)c(Cl)c1 | -2 | -4 | 18 | 26*
CCCCNC(=O)C[C@H]1C[C@@]2(C(=O)OC)C(=C[C@H](C3CCCC3)O[C@@H]2C)N(CCC2=CCCCC2)C1=O | . | -5 | . | .
O=S1(=O)c2c(cccc2N2CCC[C@H]2CO)O[C@H]2CCN1C2 | . | 0 | . | .
Cn1nc(OC(=O)Nc2ccccc2)cc1C(F)(F)F | 27 | . | -7 | .
CC(=O)Nc1ccc(C=NNc2ccc([N+](=O)[O-])cn2)cc1 | . | -1 | . | 24*
C/C(=N\NC(=O)c1cc(-c2ccccc2)nc2ccccc12)c1ccc(Cl)cc1 | . | -3 | . | .
Cc1c(C(=O)OCC(=O)Nc2ccc(S(N)(=O)=O)cc2)oc2c1ccc1ccccc12 | 30 | -4 | 6 | 18*
CN(C)S(=O)(=O)c1cc(NC(=O)COC(=O)Cc2ccc(Br)cc2)ccc1Cl | -2 | -25 | 5 | 15*
CN(C)S(=O)(=O)c1cccc(-c2nn(-c3ccccc3)cc2/C=C(/C#N)C(=O)NCc2ccco2)c1 | 14 | 8 | -15 | 16*
Cc1nc2ccc(NC(=O)c3cccc(S(=O)(=O)N(C)c4ccccc4)c3)cc2s1 | -7 | . | 5 | 18*
O=C(Nc1ccccc1-c1nc2ccccc2s1)c1cccnc1Cl | 58* | -1 | 8 | -22
COc1ccc(-c2ncccc2OC(=O)C23CC4CC(CC(C4)C2)C3)cc1 | 5 | -7 | 12 | 16*
N#Cc1ccc(NCCCN2CCC(C(O)(c3ccccc3)c3ccccc3)CC2)cc1 | . | -27 | . | .
C[C@@H]1CCN(C2CC2)S(=O)(=O)c2c(cccc2N2CCC[C@H]2C)O1 | . | 10 | . | .
COc1ccccc1C1c2c(ncn(-c3ccccc3)c2=N)Oc2ccc3ccccc3c21 (configuration not stated) | . | 4 | . | .
CCOC(=O)c1c(C)n(-c2ccc(C)cc2)c2c(C(C(C)=O)C(=O)O)c(Br)c(O)c(O)c12 (configuration not stated) | -15 | 15 | -19 | 20*
NC(=O)c1ccccc1NC(=O)Nc1cccc(Cl)c1 | -3 | -6 | 1 | 28*
C[C@](N)(Cc1ccc(O)c(O)c1)C(=O)O | 90* | -2 | . | 0
Cc1cc(F)ccc1NC(=O)c1ccc(NS(=O)(=O)c2cc(C(C)(C)C)ccc2C)cc1 | -26 | -38 | -3 | 9
CC(=O)Nc1ccc(-c2nc3ccc(NC(C)=O)cc3o2)cc1 | 51* | 16 | 28 | 11*
O=C(O)Cc1cn(-c2ccccc2)nc1-c1ccc(Cl)cc1 | -10 | -7 | -10 | 12*
Cc1nn2cc(-c3ccccc3)nc2[nH]c1=O | 68* | 0 | 2 | 0
CC(COc1cccc(Br)c1)CN1CCC(C(O)(c2ccccc2)c2ccccc2)CC1 (configuration not stated) | . | -11 | . | .
COc1ccc(OC)c(-c2csc(NC(=O)CSc3ccc(Br)cc3)n2)c1 | -20 | 0 | -6 | 19*
O=C(Nc1ccc(Cl)c([N+](=O)[O-])c1)Nc1nc2ccccc2s1 | -6 | . | -1 | .
SMILES | UBC9 SUMO inh | sPLA2-III inh | UBC13 inh | NR3A LBD binder
COc1ccc2c(c1)CCCN2C(=O)C1CCCN(S(=O)(=O)c2c(C(C)C)cc(C(C)C)cc2C(C)C)C1 (configuration not stated) | . | 4 | . | .
CC(=O)Nc1ccc(S(=O)(=O)Nc2nc3ccccc3nc2-n2ccc(=NC(=O)c3ccc(F)cc3)cc2)cc1 | -5 | -19 | 11 | 36*
CCOC(=O)c1ccc(NC(=O)Nc2ccc(OC)c(OC)c2)cc1 | -14 | -15 | -5 | 16*
O=C1[C@@H](CCc2ccccc2)[C@@H]2c3cc4ccccc4cc3C=NN2[C@@H]2c3cc4ccccc4cc3C=NN12 | . | -7 | . | .
CCOc1ccc(C(=O)Nc2nnc(NC(=S)Nc3ccccc3)s2)cc1 | -2 | 6 | 14 | 34*
O=C(N/N=C/c1c[nH]c2ccccc12)C1COc2ccccc2O1 (configuration not stated) | -12 | -17 | 5 | 28*
COC(=O)[C@]12C[C@H](CC(=O)NCc3ccccc3)C(=O)N(CCc3ccc(OC)c(OC)c3)C1=C[C@H](C(C)C)O[C@@H]2C1CC1 | . | -12 | . | .
CC(=O)Nc1ccc(S(=O)(=O)Nc2nc3ccccc3nc2Nc2ccccc2)cc1 | -1 | -15 | -1 | 10*
CCC(CC)c1nn2c(N)c(/C=C3\C(C)=Nc4ccccc43)c(=O)nc2s1 | 12 | -19 | -2 | 13*
CCCCS(=O)(=O)Nc1ccc2ncn(C)c(=O)c2c1 | 12 | 3 | 11 | 11*
COc1ccccc1NC(=S)NNC(=S)Nc1ccc(OC(F)F)cc1 | -12 | 8 | 3 | 32*
O=C(NC(Cc1c[nH]c2ccccc12)C(=O)N/N=C/c1ccc(Cl)cc1)c1cccs1 (configuration not stated) | -6 | -91 | -14 | 20*
CCOc1ccc(C2=C(C=C(C#N)C#N)C(c3ccccc3)c3ccccc3O2)cc1 (configuration not stated) | -2 | 3 | -22 | -5

Screens from PubChem BioAssay.
